Hits are enriched below; roughly 5.2% of the tested compounds scored in any of these assays.
VDR inh – Inhibitors of the vitamin D receptor (VDR): qHTS | VDR-SRC2-3 peptide fluorescence polarization, 2 h | 0.93% of 400,000 active | Potency, µM, inactives show max response, negative = inhibition, actives largely listed as inhibitors
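After 23 nl compound addition and a short centrifugation, plates sat for 2 hours at ambient temperature; polarization of fluorescence then indicated loss of VDR binding to peptide SRC2-3.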
Sfp inh – qHTS Assay for Inhibitors of Bacillus subtilis Sfp phosphopantetheinyl transferase (PPTase); AID 1490, 2009; Potency, µM, without a hit: largest response in the series, negative = inhibition, actives largely listed as inhibitors; 4'-phosphopantetheinyl transferase ffp (Bacillus subtilis), Q9F4F7; 3.5% of 310,000 active; Biochemical Sfp PPTase activity, qHTS;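 note: the enzyme is Sfp with the accession as filed and its product quenches rhodamine fluorescence; 0% = enzyme reaction without inhibitor and -100% = no enzyme wells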
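After 15 min at room temperature with compound, 15 nM Sfp received 5 uM rhodamine-CoA plus 12.5 uM BHQ-2-ybbR (50 mM Hepes pH 7.6, 10 mM MgCl2). Rate came from the fluorescence difference over 30 min, ex 525/em 598 nm.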
PLK1 PBD inh – qHTS for Inhibitors of PLK1-PDB (polo-like kinase 1 - polo-box domain): Primary Screen | Serine/threonine-protein kinase PLK1 (Homo sapiens), P53350 | Plk1 PBD binding of FITC phosphopeptide, fluorescence polarization | Potency, µM, for the others: max response, negative = inhibition, hits mostly inhibitors | 2.8% of 360,000 active; note: series mostly up to about 57 µM; nearly all actives have a fitted effect of over 65% in size
TrxR1 substrate – qHTS Assay for Substrates of Mammalian Selenoprotein Thioredoxin Reductase 1 (TrxR1): qHTS | Thioredoxin reductase 1, cytoplasmic (Rattus norvegicus), O89049 | purified TrxR1 substrate turnover, NADPH consumption readout | Potency, µM (highest dose often 114 µM), for inactives: top-dose activity change, negative = substrate turnover | 0.01% of 390,000 active; note: nearly all actives have a fitted effect of over 50% in size
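Rat TrxR1, dispensed at 90 nM, was prereduced with 400 uM NADPH (final) for 5 min at ~22 deg C, then incubated with compound 15 min before 400 uM selenite. A first-read NADPH fluorescence drop versus no-compound background flagged substrates.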
rTrxR1 inhibitor – qHTS Assay for Inhibitors of Mammalian Selenoprotein Thioredoxin Reductase 1 (TrxR1): qHTS. Potency, µM (top dose mostly 114 µM), for the others: at the top dose activity change, negative = inhibition, most hits filed as inhibitors. recombinant rTrxR1, NADPH fluorescence consumption, selenite substrate. 1% of 390,000 active. AID 588453, 2011. Thioredoxin reductase 1, cytoplasmic (Rattus norvegicus), O89049; note: nearly all actives have a fitted effect of over 65% in size
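Rat TrxR1 (90 nM in the dispensed reagent) was pre-reduced with 400 uM NADPH for 5 min at room temperature, then incubated with compound for 15 min. After 400 uM selenite was added, NADPH fluorescence (Ex 340/Em 450 nm) was followed for 8 min.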
IDH1 R132H inh – qHTS for Inhibitors of mutant isocitrate dehydrogenase 1 (IDH1): qHTS; IDH1-R132H enzyme, NADPH consumption, diaphorase/resazurin fluorescence; Isocitrate dehydrogenase [NADP] cytoplasmic (Homo sapiens), O75874; Potency, µM (series often up to 76.6 µM), for the others: at the top dose activity change, negative = inhibition, actives largely listed as inhibitors; 0.093% of 390,000 active; note: nearly all actives have a fitted effect of over 65% in size
Target sequence (O75874 whole entry R132H, stated change not applied): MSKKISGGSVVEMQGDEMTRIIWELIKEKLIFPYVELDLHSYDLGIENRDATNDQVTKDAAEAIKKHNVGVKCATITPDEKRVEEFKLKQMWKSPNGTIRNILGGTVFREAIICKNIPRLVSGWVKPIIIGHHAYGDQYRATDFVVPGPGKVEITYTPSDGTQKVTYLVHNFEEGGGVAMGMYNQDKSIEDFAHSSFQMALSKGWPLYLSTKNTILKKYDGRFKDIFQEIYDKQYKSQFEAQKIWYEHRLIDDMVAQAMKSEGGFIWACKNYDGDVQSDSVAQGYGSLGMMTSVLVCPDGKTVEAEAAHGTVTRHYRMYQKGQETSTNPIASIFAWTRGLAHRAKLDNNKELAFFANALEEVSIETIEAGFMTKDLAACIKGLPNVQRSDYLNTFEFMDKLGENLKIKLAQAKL
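IDH1-R132H (0.5 ug/mL dispensed) in pH 7.5 Tris buffer was preincubated 30 min with compound, then given a substrate mix of 0.016 mM NADPH and 2 mM alpha-KG for 80 min at room temperature; remaining NADPH was read by diaphorase/resazurin fluorescence.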
* = called active by the depositor; [ ] = dose if it differs, or a comment. Calls come from the whole dose curve; as a rule, active = well fitted curve in the direction sought with a large enough effect; inconclusive = small, poorly fitted or top-dose-only effect, or another doubt; inactive = no such curve, though single readings can be large; an effect the other way counts as inactive or inconclusive. Unless noted, % is set by controls: 0 for no effect and ±100 for the full control effect; potency is the fitted concentration of half-maximal effect.

Screening Cc1ccc(S(=O)(=O)Nc2cccc(-c3ccc(N4CCCCC4)nn3)c2)s1 returned VDR inh 10%, TrxR1 substrate 0%[57.1 µM], rTrxR1 inhibitor 9%[57.1 µM] and IDH1 R132H inh -10%.
For Cc1cc(O)c(N)c(C)c1Cl the results were VDR inh 1%, Sfp inh 56µM*, PLK1 PBD inh inconclusive, TrxR1 substrate 7%, rTrxR1 inhibitor 9%[57.1 µM] and IDH1 R132H inh 7%.
`CCCOC(=O)N1CCN(/[N+]([O-])=N/Oc2ccc([N+](=O)[O-])cc2[N+](=O)[O-])CC1` gave VDR inh inconclusive, Sfp inh -12%, TrxR1 substrate -11% and rTrxR1 inhibitor 11µM*.
Screening COc1ccccc1C(=O)Nc1nnc(SCc2cc(=O)c3ccccc3[nH]2)s1 returned VDR inh 9%, TrxR1 substrate -1%[57.1 µM], rTrxR1 inhibitor 11%[57.1 µM] and IDH1 R132H inh 3%.
For CN(CCO)c1nc(N)c2c(N)nc3c(c2c1C#N)CC(=O)N3C1CCCC1 the results were Sfp inh 50µM*.
For CC(/C=N/n1c(-c2cccnc2)n[nH]c1=S)=C\c1ccco1 the results were VDR inh -4%, Sfp inh -27%, PLK1 PBD inh inconclusive, TrxR1 substrate -3%[57.1 µM], rTrxR1 inhibitor inconclusive and IDH1 R132H inh 1%.
Screening CCOC(=O)C1=C(C)c2ccccc2OC1(CC)C(=O)OCC (configuration not stated) returned VDR inh inconclusive, Sfp inh -5%, PLK1 PBD inh 1%, TrxR1 substrate -3%, rTrxR1 inhibitor -5% and IDH1 R132H inh 18%.
`Cn1c(=O)c2[nH]c(N/N=C(/C#N)C(N)=O)nc2n(C)c1=O` gave VDR inh 0%, Sfp inh 56µM*, PLK1 PBD inh -2%, TrxR1 substrate 3%[57.1 µM], rTrxR1 inhibitor 6%[57.1 µM] and IDH1 R132H inh -1%.
CC(C)=CCC/C(C)=C/COc1c2ccoc2cc2oc(=O)ccc12 was read as VDR inh -29%, TrxR1 substrate 8%[0.457 µM] and rTrxR1 inhibitor 34%.
Screening COc1ccc(-c2nn(-c3ccccc3)cc2/C=N/N=C(N)N)cc1OC returned VDR inh -8%, Sfp inh 50µM*, PLK1 PBD inh -1%, TrxR1 substrate 3%, rTrxR1 inhibitor 4% and IDH1 R132H inh 1%.
N#Cc1c(-c2ccccc2)nc(SCc2cccc(Cl)c2)[nH]c1=O was read as VDR inh -9%, Sfp inh 1%, PLK1 PBD inh 27µM*, TrxR1 substrate 6%[57.1 µM], rTrxR1 inhibitor -3%[57.1 µM] and IDH1 R132H inh -4%.
`c1nc(NCc2ccc3c(c2)OCO3)c2cc(-c3ccoc3)ccc2n1` gave VDR inh -4%, TrxR1 substrate 1% and rTrxR1 inhibitor -5%.
For CCOC(=O)c1[nH]c2cc(OC)c(OC)cc2c1N the results were VDR inh 4%, Sfp inh 45µM*, PLK1 PBD inh -3%, TrxR1 substrate 18%, rTrxR1 inhibitor -13% and IDH1 R132H inh 2%.
CCN(CC)CCN(CC)c1ccc(/C=C/c2ccnc3ccccc23)cc1 was read as TrxR1 substrate 9%[0.0914 µM] and rTrxR1 inhibitor 3%.
Screening S=C(c1ccc(-c2ccccc2Cl)o1)N1CCOCC1 returned VDR inh -62%, Sfp inh 14µM*, PLK1 PBD inh 5.3µM*, TrxR1 substrate -14%, rTrxR1 inhibitor -12% and IDH1 R132H inh 5%.
For CCCCN(C=O)c1c(CC)nc2ccc(C(=O)Nc3cc(-c4ccccc4)ccc3OC)cn12 the results were PLK1 PBD inh -12%.
`Cc1nc2c(-c3ccccc3)c(C)nn2c(C)c1CCC(=O)NCc1ccco1` gave VDR inh -10%, Sfp inh -3%, PLK1 PBD inh 4%, TrxR1 substrate 5%, rTrxR1 inhibitor -4% and IDH1 R132H inh 17%.
For COc1ccc(-n2sc3ccc(F)cc3c2=O)cc1 the results were VDR inh inconclusive, PLK1 PBD inh 2.7µM*, TrxR1 substrate -14%, rTrxR1 inhibitor 106% and IDH1 R132H inh -9%.
`CCOc1ccc(NC(=O)CCC(=O)c2ccc(Br)cc2)cc1` gave VDR inh -30%, Sfp inh 2%, PLK1 PBD inh 21µM*, TrxR1 substrate 1%[57.1 µM], rTrxR1 inhibitor -7%[57.1 µM] and IDH1 R132H inh 2%.
Screening CCN1CCN(C(=S)Nc2ccc(Cl)cc2)CC1 returned VDR inh 4%, Sfp inh 9%, PLK1 PBD inh -1%, TrxR1 substrate 0%, rTrxR1 inhibitor -9% and IDH1 R132H inh 0%.
For O=C(CSc1nc(-c2ccccc2)nc2c1Cc1ccccc1O2)Nc1ccc(C(=O)O)cc1 the results were VDR inh -15%, Sfp inh 79µM*, PLK1 PBD inh 21µM*, TrxR1 substrate 4%, rTrxR1 inhibitor 2%[57.1 µM] and IDH1 R132H inh -5%.
CCC(C)NCc1ccc(C(=O)OC)o1 (configuration not stated) was read as VDR inh inconclusive, Sfp inh 15%, PLK1 PBD inh 24µM*, TrxR1 substrate -7%, rTrxR1 inhibitor -2% and IDH1 R132H inh 0%.
CCOC(=O)C1=C(C)N=c2s/c(=C\c3ccc(OC(C)=O)c(OCC)c3)c(=O)n2C1/C=C/c1ccccc1 (configuration not stated) was read as VDR inh -25%, Sfp inh 45µM*, PLK1 PBD inh 2%, TrxR1 substrate -4%[57.1 µM], rTrxR1 inhibitor 3%[57.1 µM] and IDH1 R132H inh 3%.
`CCN(CC)C(=O)CSc1nc2cc(S(=O)(=O)N3CCOCC3)ccc2n1CC` gave VDR inh -4%, Sfp inh 20%, PLK1 PBD inh -4%, TrxR1 substrate 1%, rTrxR1 inhibitor -3% and IDH1 R132H inh 8%.

Bioassay records from PubChem BioAssay.
